Laboratory results: PubChem BioAssay AID504847 (National Center for Advancing Translational Sciences (NCATS), 2011)
Values joined by “and” are separate entries in the source; they are usually repeats but may differ in a detail not shown here. Identical values can stand only once. The campaign covered roughly 400,000 compounds. About 3,700 (0.93%) were called active. Another 3% or so got no clear call; they are omitted. What follows is part of a selection rich in actives, with near analogues and random picks from the rest. Where a structure was tested more than once in an assay, its records may differ in their call. Unmarked numbers belong to inactive results. Calls come from the whole dose curve; as a rule, active = well fitted inhibition curve with a large enough effect; inconclusive = small, poorly fitted or top-dose-only effect, or another doubt; inactive = no such curve, though single readings can be large or run the other way.

Each compound was assayed against Vitamin D3 receptor (Homo sapiens) (UniProt P11473) (assay: Inhibitors of the vitamin D receptor (VDR): qHTS). Conditions: VDR-SRC2-3 peptide fluorescence polarization, 2 h; max response, negative = inhibition: hits give low values.
Sequence of Vitamin D3 receptor (Homo sapiens) (P11473 whole entry, looked up): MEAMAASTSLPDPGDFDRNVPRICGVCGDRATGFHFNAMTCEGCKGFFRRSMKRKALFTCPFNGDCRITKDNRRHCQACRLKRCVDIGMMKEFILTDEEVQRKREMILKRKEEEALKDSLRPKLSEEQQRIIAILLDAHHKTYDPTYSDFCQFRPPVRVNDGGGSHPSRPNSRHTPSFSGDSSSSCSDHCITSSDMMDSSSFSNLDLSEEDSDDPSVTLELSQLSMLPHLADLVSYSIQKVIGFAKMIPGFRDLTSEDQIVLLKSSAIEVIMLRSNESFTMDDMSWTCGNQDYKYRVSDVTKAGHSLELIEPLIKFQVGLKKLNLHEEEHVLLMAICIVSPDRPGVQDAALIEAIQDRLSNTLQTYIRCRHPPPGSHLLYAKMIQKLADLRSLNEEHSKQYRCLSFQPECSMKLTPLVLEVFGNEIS
Excerpt: The vitamin D receptor (VDR) is a ligand-activated transcription factor and is partially responsible for the regulation of the endocrine system. This includes the transcriptional regulation of genes involved in the production of the parathyroid hormone (PTH) and the regulation of the blood calcium level. High levels of PHT can cause hypercalcemia in the case of primary and tertiary hyperparathyroidism. The VDR-mediated gene regulation, activated by its ligand 1,25-dihydroxyvitamin D3 (1,25-(OH)2D3), is governed by the recruitment of coactivators. Our hypothesis is that small molecules, with the ability to inhibit the interaction between VDR and certain coactivators, are able to selectively modulate VDR-mediated transcription. Our long term objective is the application these VDR-coactivator inhibitors to study the role of VDR-coactivator binding for specific VDR regulated genes. Ultimately, these molecules can be developed into new treatments for hypercalcemic hyperparathyroidism. No small molecule or non-peptide inhibitors are known for the VDR-coactivator interaction.
In a collaboration between the University of Wisconsin, Milwaukee and the NIH Chemical Genomics Center (NCGC) a HTS-compatible enzymatic assay was developed. The assay uses fluorescence polarization as its read-out to measure the inhibition between VDR and coregulator peptide SRC2-3 exerted by small molecules. This assay was used to screen the NIH Molecular Libraries Small Molecule Repository (MLSMR).
NIH Chemical Genomics Center [NCGC]
NIH Molecular Libraries Probe Centers Network [MLPCN]
Assay Submitter (PI): Alexander Arnold, University of Wilwaukee
Both solutions are kept at 4 deg C and protected from light and dispensed using a Kalypsys dispenser. Then 23nl of compounds and controls are added with Kalypsys pintool. […] Plate is centrifuged at 1000 RPM for 15 seconds to remove any residual bubbles. The plate is then incubate at ambient room temperature for 2 hours.
% is set by controls: 0 for no effect and ±100 for the full control effect; potency is the fitted concentration of half-maximal effect.

Row | Structure (SMILES) | Potency | max response, negative = inhibition
1 | O=P1(Oc2ccccc2)CC(O)C(O)C(COCc2ccccc2)O1 (stereo not drawn) | – | -0.629%
2 | c1ccc2c(c1)[I+]c1ccccc1-2 | – | -6.32%
3 | C=CCN1CCC2(C)c3cc(O)ccc3CC1[C@@H]2C (stereo partly drawn) | – | 1.58%
4 | Nc1ccc(-c2ccc(N)c(N)c2)cc1N | – | 7.8%
5 | COC(=O)N1C(c2ccccc2)C1c1ccccc1 (stereo not drawn) | – | 8.84%
6 | CC(=O)[O][Sn]([c]1ccccc1)([c]1ccccc1)[c]1ccccc1 | 2.24 µM (active) | –
7 | CC(=O)OC1C2(CC3N4C(=O)C5(CO)SSC4(CC31O)C(=O)N5C)OC(C)C(C)(C)C2=O (stereo not drawn) | 39.8 µM (active) | –
8 | NS(=O)(=O)c1ccc(CCNC(=O)c2ccc(Cl)c(S(=O)(=O)N3CCCCCC3)c2)cc1 | – | 6.51%
9 | Cc1cccc([C@H](C)c2cnc[nH]2)c1C | – | 7.28%
10 | CCCCC/C=C\C/C=C\C/C=C\CCCCCCC(=O)NCCO | – | -6.07% and 11.4% and 0.788%
11 | CCCCCCCCc1[se]c2ccccc2c1Br | – | 0.449%
12 | O=C(O)c1cc[c]([Sb](=[O])([OH])[OH])cc1[N+](=O)[O-] | – | -21.9%
13 | c1csc(CN2CC3(CCNCC3)C2)n1 | – | 2.29%
14 | O=C1NC(=O)N(c2ccccc2)C(=O)/C1=C/c1ccc([N+](=O)[O-])s1 | 50.1 µM (active) | –
15 | CCCCC/C=C\C/C=C\C/C=C\C=C\[C@H](CCCC(=O)O)OO | – | 7.28% and 4.32%
16 | Clc1ccc([C@@H]2C[C@H]3CC[C@@H]2N3)cn1 | – | 3.4%
17 | Cc1ccc(-n2c(/C=C/c3cccc(C(F)(F)F)c3)nc3ccccc3c2=O)cc1 | – | 9.47%
18 | COC([CH2][Hg])CNC(=O)c1ccccc1OCC(=O)O (stereo not drawn) | 5.62 µM (active) | –
19 | CN(C)C[C@H]1CCCC[C@]1(O)c1cccc(O)c1 | – | 1.62%
20 | COc1ccc2c3c1OC1CC(O)C=C[C@@]31CCN(C)C2 (stereo partly drawn) | – | -3.65%
21 | CC[C@@H]1CN2CC[C@@H]1C[C@H]2[C@H](O)c1ccnc2ccc(OC)cc12 | – | 3.71%
22 | CNC(C)[C@@H](O)c1ccccc1 (stereo partly drawn) | – | 2.28%
23 | Cc1ncsc1CCCl | – | -5.72% and -13.2% and 18.1%
24 | CC(=O)c1c(O)c(C)c(O)c(Cc2c(O)c3c(c(C(=O)/C=C/c4ccccc4)c2O)OC(C)(C)C=C3)c1O | 14.1 µM (active) and 8.91 µM (active) and 39.8 µM (active) | –

Row | Structure (SMILES) | Potency | max response, negative = inhibition
25 | CN1C2CC3CC1C(O3)C2O (stereo not drawn) | – | -5.48%
26 | N#CC(C#N)=Cc1cc(O)c(O)c([N+](=O)[O-])c1 | 44.7 µM (active) | –
27 | O=c1[nH]c(O)c(C=Nc2cc(F)cc(F)c2)c(=O)[nH]1 | – | -6.29%
28 | COc1cc2c(cc1OC)[C@@H]1C(=O)c3ccc(O)c(CC=C(C)C)c3OC1CO2 (stereo partly drawn) | – | 10.7%
29 | Cc1ccnc(-n2c(C)cc(/C=C3\C(=O)NC(=S)N(C)C3=O)c2C)c1 | 39.8 µM (active) | –
30 | COC(=O)c1ccc2[se]c(CC3CCCCC3)c(I)c2c1 | – | 3.86%
31 | C1CC[C@H]([C@@]23C[C@H](C[C@H]4CCCN[C@H]42)[C@@H]2CCCCN2C3)NC1 | – | 1.42%
32 | CCC1(c2ccccc2)C(=O)NC(=O)N(C)C1=O (stereo not drawn) | – | 3.76%
33 | C=CCN1CCC23c4c5ccc(O)c4O[C@H]2C(=O)CC[C@@]3(O)C1C5 (stereo partly drawn) | – | -0.103% and 4.39%
34 | COc1ccc(CN2C(=O)NC(=O)/C(=C\c3ccc(OC)c(OC)c3OC)C2=O)cc1 | 70.8 µM (active) | –
35 | CO[C@@H]1C[C@@H](C[C@H]2CC[C@H](C)[C@@H]([C@@H](C)C(=O)O)O2)O[C@]2(O[C@](C)([C@H]3CC[C@@](C)(C4OC([C@H]5O[C@@](O)(CO)[C@H](C)C[C@@H]5C)C[C@@H]4C)O3)C[C@H]2C)[C@@H]1C (stereo partly drawn) | – | 10.2%
36 | Cc1ccc2c(c1)=C/C(=C\c1c(O)[nH]c(=O)[nH]c1=O)C(=O)N=2 | 89.1 µM (active) | –
37 | C/C(=C\C=C/[C@@H](C)C(=O)O)[C@H]1CN[C@H](C(=O)O)[C@@H]1CC(=O)O | – | -9.05%
38 | CCOC(=O)C(O)(c1ccc(NC(=O)c2ccco2)c(OC)c1)C(F)(F)F (stereo not drawn) | – | 9.73%
39 | CCCCC/C=C\C/C=C\C/C=C\C/C=C\CCCCCC(=O)NCCO | 35.5 µM (active) | 17.7% and -2.94% and 0.308%
40 | CC(=O)NBr | – | -2.36%
41 | COc1ccc2[nH]cc(CCNCc3ccc(Br)cc3)c2c1 | – | 5.83%
42 | CCN1C[C@]2(C)CC[C@H](O)[C@@]34[C@@H]5CC6[C@@H](OC)C[C@@](O)([C@@H]5[C@@H]6O)[C@H](C[C@@H]23)[C@H]14 | – | 0.208%
43 | CC(C)(c1ccc(OC[C@@H]2CO2)cc1)c1ccc(OC[C@H]2CO2)cc1 | – | 4.79%
44 | C[C@@]12CC[C@H]3[C@@H](CC[C@]4(O)C[C@H](O)CC[C@@]34C=O)[C@]1(O)CC[C@@H]2C1=CC(=O)OC1 | – | 6.85%
45 | c1csc(CN2CCCC3(CCNCC3)C2)n1 | – | -8.79%
46 | CC(=O)c1c(O)c(C)c(O)c(Cc2c(O)c3c(c(C(=O)/C=C\c4ccccc4)c2O)OC(C)(C)C=C3)c1O | 35.5 µM (active) | –
47 | CN[C@@H]1C[C@H]2O[C@@](C)([C@@H]1OC)n1c3ccccc3c3c4c(c5c6ccccc6n2c5c31)C(=O)NC4 | – | 1.57% and -1.64%
